{"source": "ChEMBL document CHEMBL1961873", "about": "“Compounds: GSK PKIS; Assays: Nanosyn kinase panel” (2012)", "data": [{"tested_on": "Epidermal growth factor receptor (Homo sapiens), P00533 [T790M]", "sequence (P00533 whole entry T790M)": "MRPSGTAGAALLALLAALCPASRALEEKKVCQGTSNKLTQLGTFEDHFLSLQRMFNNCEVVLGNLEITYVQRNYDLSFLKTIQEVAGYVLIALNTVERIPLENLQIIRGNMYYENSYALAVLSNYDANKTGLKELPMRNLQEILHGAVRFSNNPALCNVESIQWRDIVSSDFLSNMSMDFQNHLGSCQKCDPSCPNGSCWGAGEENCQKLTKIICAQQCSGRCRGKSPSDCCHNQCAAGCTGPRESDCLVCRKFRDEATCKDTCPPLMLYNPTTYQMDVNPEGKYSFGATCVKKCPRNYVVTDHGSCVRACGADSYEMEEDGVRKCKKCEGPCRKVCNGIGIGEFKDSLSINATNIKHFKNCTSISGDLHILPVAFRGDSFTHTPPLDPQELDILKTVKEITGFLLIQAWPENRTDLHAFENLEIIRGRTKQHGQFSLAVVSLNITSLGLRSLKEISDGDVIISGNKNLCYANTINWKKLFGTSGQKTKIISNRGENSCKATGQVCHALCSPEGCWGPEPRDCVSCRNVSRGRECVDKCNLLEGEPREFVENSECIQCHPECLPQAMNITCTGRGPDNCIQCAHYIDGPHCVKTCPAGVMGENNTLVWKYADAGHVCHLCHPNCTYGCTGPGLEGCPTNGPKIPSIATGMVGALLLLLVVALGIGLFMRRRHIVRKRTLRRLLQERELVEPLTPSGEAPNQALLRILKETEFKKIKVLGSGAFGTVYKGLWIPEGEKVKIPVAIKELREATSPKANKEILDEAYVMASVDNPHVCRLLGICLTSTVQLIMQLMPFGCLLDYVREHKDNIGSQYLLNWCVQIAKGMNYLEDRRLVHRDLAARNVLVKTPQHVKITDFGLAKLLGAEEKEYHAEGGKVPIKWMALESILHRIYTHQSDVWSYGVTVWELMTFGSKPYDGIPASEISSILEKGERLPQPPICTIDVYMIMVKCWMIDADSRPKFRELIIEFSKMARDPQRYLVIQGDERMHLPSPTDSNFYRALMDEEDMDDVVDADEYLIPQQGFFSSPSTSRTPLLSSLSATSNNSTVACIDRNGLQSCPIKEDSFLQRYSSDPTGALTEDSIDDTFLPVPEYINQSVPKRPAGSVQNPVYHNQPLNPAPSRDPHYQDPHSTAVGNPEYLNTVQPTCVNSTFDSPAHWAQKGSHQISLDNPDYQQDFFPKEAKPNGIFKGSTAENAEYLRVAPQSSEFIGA", "settings": "at 0.1 µM", "units": {"inhibition": "%"}, "values": [{"smiles": "O=C(Nc1n[nH]c2cc(-c3ccc(F)cc3)ccc12)C1CC1", "inhibition": 1.54}, {"smiles": "CNC(=O)c1cccc(C#Cc2cncnc2Nc2ccc(OCc3cccc(F)c3)c(Cl)c2)c1", "inhibition": 1.03}, {"smiles": "COc1cccc(-c2c[nH]c3c(N/N=C/c4ccncc4)ncnc23)c1", "inhibition": 1.02}, {"smiles": "CCn1c(-c2nonc2N)nc2cnc(Oc3cccc(NC(=O)c4ccc(N(C)C)cc4)c3)cc21", "inhibition": 0.09}, {"smiles": "COc1ccc(-c2cc3c(N)ncnc3o2)cc1", "inhibition": -2.23}, {"smiles": "c1ccc(-c2nc3n(c2-c2ccc4c(c2)OCO4)CCC3)nc1", "inhibition": 0.12}, {"smiles": "FC(F)(F)c1cccc(-c2nn3ncccc3c2-c2ccnc(Nc3ccc4c(c3)OCCO4)n2)c1", "inhibition": 2.2}, {"smiles": "CC(C)COC(=O)c1ccc2c(c1)/C(=C/Nc1ccc(S(N)(=O)=O)cc1)C(=O)N2", "inhibition": -1.76}, {"smiles": "COc1ccc(-c2nn3ncccc3c2-c2ccnc(Nc3ccc4c(c3)OCCO4)n2)cc1", "inhibition": 0.7}, {"smiles": "CN1CCC(n2cnc(-c3ccc(F)cc3)c2-c2ccnc(N)n2)CC1", "inhibition": -0.02}, {"smiles": "N#Cc1c(NC(=O)c2ccc(F)cc2)sc2c1CCCC2", "inhibition": -0.49}, {"smiles": "COC(=O)Nc1nc2ccc(S(=O)(=O)c3ccc(NC(=O)Nc4cc(C(F)(F)F)ccc4F)cc3)cc2[nH]1", "inhibition": 2.47}, {"smiles": "NS(=O)(=O)c1ccc(N/N=C2\\C(=O)Nc3ccc4ncccc4c32)cc1", "inhibition": 1.15}, {"smiles": "[O-][S+]1CCN(Cc2ccc(-c3ccc4ncnc(Nc5ccc(OCc6cccc(F)c6)c(Cl)c5)c4c3)o2)CC1", "inhibition": 7.36}, {"smiles": "Cc1cccc2c1NC(=O)/C2=N\\Nc1ccc(S(N)(=O)=O)cc1", "inhibition": -0.7}, {"smiles": "CS(=O)(=O)CCNCc1ccc(-c2ccc3ncnc(Nc4ccc(OCc5ccccc5)c(C(F)(F)F)c4)c3c2)o1", "inhibition": 2.35}, {"smiles": "Nc1nc(-c2cccc(Cl)c2)c(-c2ccc3ncccc3n2)s1", "inhibition": 3.5}, {"smiles": "CNC(=O)c1cncc(/C=C/c2ccccc2Cl)c1", "inhibition": -0.23}, {"smiles": "CCn1c(-c2nonc2N)nc2c(C#CC(C)(C)O)ncc(OC3CCNCC3)c21", "inhibition": -0.25}, {"smiles": "CCn1c(-c2nonc2N)nc2ccccc21", "inhibition": -0.1}, {"smiles": "Cc1ccc(O)cc1Nc1ccnc2cc(-c3ccccn3)ccc12", "inhibition": 5.49}, {"smiles": "Nc1ncc(-c2cccc(S(N)(=O)=O)c2)c2scc(-c3ccc(F)c(Cl)c3)c12", "inhibition": 3.18}, {"smiles": "COc1cc2c(cc1Nc1nc(Nc3ccsc3C(N)=O)c3cc[nH]c3n1)N(C(=O)CN(C)C)CCC2(C)C", "inhibition": 26.6}, {"smiles": "COc1ccc2[nH]c3c4[nH]c5ccc(OC)cc5c4c4c(c3c2c1)C(=O)NC4=O", "inhibition": 3.67}, {"smiles": "COc1ccc(-c2cc(-c3c[nH]nc3-c3ccccn3)ccn2)cc1", "inhibition": 2.05}, {"smiles": "c1cc(-c2cnn3nc(N4CCOCC4)ccc23)nc(NC2CC2)n1", "inhibition": 2.15}, {"smiles": "NS(=O)(=O)c1ccc(Nc2ncc(-c3ccccc3)o2)cc1", "inhibition": 0.68}, {"smiles": "CCN(CC)S(=O)(=O)c1ccc(OC)c(Nc2ncc(-c3ccccc3)o2)c1", "inhibition": 1.36}, {"smiles": "CC(=O)NCc1cccc(C#Cc2cncnc2Nc2ccc(OCc3cccc(F)c3)c(Cl)c2)c1", "inhibition": -1.44}, {"smiles": "COc1ccc(-c2oc3ncnc(N)c3c2-c2ccc(NC(=O)Nc3cc(C(F)(F)F)ccc3F)cc2)cc1", "inhibition": 1.19}, {"smiles": "CCn1cc(-c2ccnc3[nH]ccc23)c(-c2cccc(NC(=O)Nc3ccc(OCc4ccccc4)cc3)c2)n1", "inhibition": -1.87}]}]}
